From PubChem BioAssay AID504832 (National Center for Advancing Translational Sciences (NCATS), 2011)
The whole screen tested about 310,000 compounds, of which about 18,000 (5.8%) were called active. Where a call stands in place of a potency, no number is given. About 22% were inconclusive and are not listed. The call rests on the fitted dose curve; in most records, active means well fitted inhibition curve with a large enough effect; inconclusive means small, poorly fitted or top-dose-only effect, or another doubt; inactive means no such curve, though single readings can be large or run the other way. This excerpt belongs to a sample that is enriched for actives.

assay: Primary qHTS for delayed death inhibitors of the malarial parasite plastid, 48 hour incubation; settings: P. falciparum luciferase growth in erythrocytes; series mostly up to 28.7 µM
Summary of the method: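 Luminescence readout; reporter = integrated firefly luciferase in P. falciparum. RBC culture at 2% hematocrit, 0.1% parasitemia final, 37 C/5% CO2; decreased signal taken as growth inhibition.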
Potency means the concentration at half of the fitted maximal effect.

Compound | Potency
CCOC(=O)c1c(-c2ccccc2)oc2ccc(OC(=O)N(C)C)cc12 | inactive
O=S(=O)(c1ccccc1)N1CCC(c2ccccc2)CC1 | inactive
Cc1ccc2c(CN3CCN(S(=O)(=O)c4ccccc4C(F)(F)F)CC3)cc(=O)oc2c1 | 11.7 µM (active)
CC1(C)CC(=O)C=C(N2CCCC2)C1 | inactive
COc1cc(OC)c(C(=O)OCC(=O)N2CC(=O)Nc3ccccc32)cc1OC | inactive
O=C(Nc1cccc(S(=O)(=O)N2CCCCC2)c1)c1ccc2c(c1)OCO2 | inactive
Cc1n[nH]c(=O)c2c(NC(=O)COC(=O)c3ncc(Cl)c(Cl)c3Cl)oc(C)c12 | inactive
Cc1sc2ncn(CC(=O)NCCN(C)C)c(=O)c2c1S(=O)(=O)N1CCC(C)CC1 | inactive
COc1cccc(C(=O)Nc2nnc(S(=O)(=O)N3CCOCC3)s2)c1 | inactive
Cn1cc(/C=C/c2nc3ccccc3c(=O)n2-c2cccc([N+](=O)[O-])c2)c2ccccc21 | 10.4 µM (active)
COc1cc(C(=O)N/C(=C\c2cn(C)c3ccccc23)C(=O)N2CCOCC2)cc(OC)c1OC | inactive
CC(C)OP(=O)(OC(C)C)C(Nc1ccccc1)c1cccc([N+](=O)[O-])c1 (stereo not drawn) | inactive
CCn1c(O)c(N=NC(=O)c2cccc(S(=O)(=O)N3CCCCC3)c2)c2ccccc21 | 11.7 µM (active)
COc1ccc(-c2[nH]ncc2/C=N/NC(=O)c2cc(Br)ccc2O)c(OC)c1 | inactive
Cc1ccc(C(=O)CS(C)(=O)=O)cc1 | inactive
COc1ccccc1CC(=O)NCCc1c[nH]c2ccccc12 | inactive
CCOc1ccc(OCC)c(NC(=O)CN(C)S(=O)(=O)c2cccc3nsnc23)c1 | 1.17 µM (active)
CCOc1ccc(C(=O)NC(=S)Nc2ccc(N3CCOCC3)c(Cl)c2)cc1[N+](=O)[O-] | inactive
CN1C(=O)c2ccc(C(=O)Nc3ccc(Br)cn3)cc2C1=O | inactive
O=C(O)Cc1ccc(NC(=O)Nc2cccc3ccccc23)cc1 | inactive
CC(C)CC(=O)Nc1nnc(S(=O)(=O)N(C)c2ccc(Cl)cc2)s1 | inactive
C/C(=N\NC(=O)C1(C)CC1(Br)Br)c1ccc(C)cc1C (stereo not drawn) | inactive
CCN(CC)S(=O)(=O)c1ccc(N2CCOCC2)c(NC(=O)C2COc3ccccc3O2)c1 (stereo not drawn) | inactive
CCCCNC(=O)C1(O)c2ccccc2NC(=O)N1c1ccc(Cl)cc1 (stereo not drawn) | inactive
O=C(Nc1ccc(S(=O)(=O)NCC2CCCO2)cc1)c1ccc(F)cc1 (stereo not drawn) | inactive
O=C(NCc1ccccc1Cl)C(=O)NCC1CCCN1S(=O)(=O)c1cccs1 (stereo not drawn) | 14.7 µM (active)
O=C(NNS(=O)(=O)c1ccc(F)cc1)C1CCCCC1 | inactive
Cc1cc(C)c(S(=O)(=O)N2CCC(C(=O)OCc3c(C)noc3C)CC2)c(C)c1 | 11.7 µM (active)
